Assay outcomes deposited in PubChem BioAssay by The Scripps Research Institute Molecular Screening Center.
Shown are actives, neighbours in structure and some others; about 4.8% of the full set was active somewhere.
hgDAF-12 ag – activates the H. glycines DAF-12 receptor ligand-binding domain | HEK293 GAL4-hgDAF12 UAS-luciferase reporter, agonist luminescence; normalized to butyrate control | activation, % at 6.8 µM | 370,000 tested, 1.8% active | AID 687014;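 active = activation above a cutoff set at the mean of all screened compounds plus 3 SD, cut at about 10% in these data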;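 note: 0% = DMSO wells and 100% = sodium butyrate wells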
ssDAF-12 act – activators of S. stercoralis DAF-12 nuclear receptor; HEK293 ssDAF-12/GRIP1 lit1-tk-luc reporter, luminescence; % of 3 µM dafachronic acid response; activation, % at 6.8 µM; 370,000 tested, 1% active;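 active = activation above the mean over all tested compounds plus 3 SD, cut at about 0.9% in these data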;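 note: 0% = DMSO-only wells and 100% = 3 µM delta7-dafachronic acid wells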
hcDAF-12 act – H. contortus DAF-12 activation, primary screen; activation, % at 6.8 µM; 370,000 tested, 1.4% active; HEK293 hcDAF-12 lit1-tk-luc reporter, luminescence; 0% DMSO, 100% Δ7-dafachronic acid;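 active = activation above the mean of all tested compounds plus 3 SD, cut at about 5.5% in these data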;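 note: 100% = response to 3 µM Δ7-dafachronic acid high control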
SMARCA2 act – increases SMARCA2 function in MMTV reporter cells | MG213 cells, MMTV-luciferase reporter, dexamethasone, overnight | AID 652017 | 370,000 tested, 1% active | activation, % at 9.1 µM; in the data active = activation above about 7.8%;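 note: 0% = vehicle wells and 100% = reference activator wells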
DAX1 inh-1 – inhibitors of DAX1 repression of SF-1 activated StAR promoter; inhibition, % at 6.8 µM; HEK293T StAR-luciferase reporter, SF-1/DAX-1 repression relief; 370,000 tested, 1.1% active;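 active = inhibition above the mean over all tested compounds plus 3 SD, cut at about 3.6% in these data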;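 note: 0% = DAX-1 cells with DMSO and 100% = cells lacking DAX-1 with DMSO; higher inhibition means more luminescence from relief of DAX-1 repression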
DAX1 inh-2 – inhibits human nuclear receptor DAX1; P51843; HEK293 Gal4-DAX1 luciferase reporter, luminescence; inhibition, % at 6.75 µM; 340,000 tested, 0.99% active;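 active = inhibition above the mean over all tested compounds plus 3 SD, cut at about 4.2% in these data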;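 note: 0% = DAX1-transfected cells with DMSO and 100% = empty-vector control cells with DMSO; inhibition shows as a rise in luminescence from relieved DAX1 repression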
Target sequence (P51843 207-470 limits assumed): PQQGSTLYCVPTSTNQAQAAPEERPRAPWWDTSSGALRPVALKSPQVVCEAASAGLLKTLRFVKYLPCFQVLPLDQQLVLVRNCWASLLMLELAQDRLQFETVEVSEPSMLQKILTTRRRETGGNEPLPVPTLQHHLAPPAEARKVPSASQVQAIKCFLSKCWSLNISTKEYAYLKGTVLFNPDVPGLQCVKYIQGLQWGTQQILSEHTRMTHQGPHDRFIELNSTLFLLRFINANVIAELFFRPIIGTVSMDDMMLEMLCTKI
An asterisk follows results filed as active; . = not tested or not shown.

SMILES	hgDAF-12 ag	ssDAF-12 act	hcDAF-12 act	SMARCA2 act	DAX1 inh-1	DAX1 inh-2
C[C@@H](CO)N(CCc1cn(Cc2ccccc2)nn1)S(=O)(=O)c1ccccc1Br	-2.0	-1.2	-2.7	-2.3	-0.6	.
Cc1ccsc1/C=C1\CCC(C2CCCC2)C1=O (stereo not given)	9.3	-0.4	0.8	5.5	1.1	5.6*
CCN(CC)CCNC(=O)/C(=C/c1cn(C)c2ccccc12)NC(=O)c1ccc(OC)c(OC)c1	2.0	-0.1	1.1	-2.7	-0.2	5.2*
CCOC(=O)/C(C#N)=C/c1cn(CCC(=O)O)nc1-c1ccc(OC)cc1	0.2	-0.9	-0.5	-4.1	0.3	6.6*
COC(=O)c1ccc(NC(=O)CN(c2ccc(OC)cc2)S(C)(=O)=O)cc1	11.8*	-0.6	3.4	3.5	0.7	-0.1
C=C(C)C1(O)OC(=O)C=C1OC (stereo not given)	0.1	0.1	6.5*	5.0	2.2	4.2
O=C(O)c1ccccc1/C=N/NC(=O)c1cc(-c2ccco2)nc2ccccc12	4.2	2.9*	2.7	-3.9	-0.2	-0.5
N#Cc1c(SCC(=O)Nc2ccccc2)nsc1SCC(=O)Nc1ccccc1	3.1	23.3*	1.6	-2.7	0.5	2.1
CCOc1ccccc1NC(=O)c1cc2c(C)nn(-c3ccccc3)c2s1	2.0	-1.4	-1.5	-6.8	0.3	.
COCCNc1nc(Oc2ccc(CC(=O)OC)cc2)c2sc(-c3ccccc3)cc2n1	-1.8	-0.6	3.1	-3.9	3.8*	.
COc1ccc(-c2nc3ncccn3c2Br)cc1	10.7*	0.5	2.7	4.1	1.7	10.0*
COc1ccc(-n2c(COc3ccccc3)nnc2SCC(=O)Nc2ccc(OCc3ccccc3)cc2)cc1	0.6	-1.5	-1.9	6.2	-1.6	.
CC(C)=CC(=O)Nc1nnc(-c2ccccc2C)s1	5.9	-0.8	0.3	-0.8	1.6	5.2*
O=C(NC(=S)N1CCCc2ccccc21)c1ccc([N+](=O)[O-])cc1	1.0	-0.1	5.6*	-0.2	0.0	-0.7
Cc1cc(Cl)ccc1NC(=O)/N=C1/NC(=O)CS1	-1.1	1.1*	0.7	-0.2	0.6	.
O=C(CN1C(=O)c2ccccc2S1(=O)=O)NCc1ccc(F)cc1	-0.1	-0.5	-1.0	-1.9	0.5	0.8
[O-]C(=C(C(=S)Nc1cccc2ccccc12)[n+]1ccccc1)c1ccc2c(c1)OCCO2	.	.	.	.	.	-4.1
CN(C)c1ccc(C=NNC(=S)Nc2ccc(F)cc2)cc1	11.4*	-0.8	0.1	1.9	1.4	5.0*
O=C(c1nc2ncccn2n1)N1CCN(c2ccccc2)CC1	-1.2	-1.1	-0.7	0.8	3.7*	0.4
O=C(CN1C(=O)CSCC1=O)Nc1ccc2c(c1)OCO2	0.6	-1.5	0.8	-4.6	0.0	-0.2
Cn1nc(-c2ccc(Cl)cc2)c2cc(C(=O)N3CCN(c4ccccc4)CC3)sc21	2.0	0.1	5.7*	-0.7	-0.3	-0.3
C=CCn1c(SCC(N)=O)nnc1-c1ccc(C)cc1	-0.5	-1.4	-1.4	-6.7	-0.1	.
CC(C)c1ccc(N(CC(=O)NCCc2ccccc2)C(=O)c2csnn2)cc1	2.0	-1.0	0.1	7.8*	-0.2	1.0
O=C(N[C@H](C(=O)N1CCC[C@H]1C(=O)NCCc1ccccc1Cl)c1ccccc1)C1CC1	-1.8	-0.5	-0.6	0.1	-0.7	.
CC(C)(C)N1Cc2nnn(Cc3ccccc3)c2-c2cc(F)ccc2S1(=O)=O	-0.5	-1.3	-2.1	-2.0	-0.3	.
SMILES	hgDAF-12 ag	ssDAF-12 act	hcDAF-12 act	SMARCA2 act	DAX1 inh-1	DAX1 inh-2
Cc1ccc(S(=O)(=O)N2CCC(C(=O)NCc3ccccc3CN3CCCC3)CC2)cc1	-1.4	-0.9	0.2	0.6	-0.5	0.1
CCOCCCn1c(=NC(=O)c2ccco2)c(C(=O)OCC)cc2c(=O)n3cccc(C)c3nc21	4.6	-0.1	-0.8	7.8*	0.3	0.0
Cc1c(Cl)cccc1NC(=O)c1ccco1	-0.3	-0.6	-0.7	7.5	0.4	0.3
COC(=O)[C@@]12CCCCC=C1N(CCc1ccc(Cl)cc1)C(=O)[C@H]2CC(=O)NCc1ccc(C)o1	-0.1	-1.3	0.0	-1.0	-1.7	.
O=C(NCc1cccs1)c1cccc2c(-c3ccc(F)c(F)c3)coc12	-2.9	3.5*	0.9	-1.9	-0.4	.
NC(=O)Nc1cccc2ccccc12	-0.8	1.7*	3.3	-2.1	0.6	0.6
CCn1c(NCc2cccs2)nc2ccccc21	-0.1	-1.1	-0.7	1.7	-0.5	0.7
C=CCN1C(=O)[C@@H](CC(=O)N2CCOCC2)[C@]2(C(=O)OC)CCCCC=C12	2.5	-0.7	-0.2	-1.4	0.4	.
COc1ccc(S(=O)(=O)Nc2ccc3cn[nH]c3c2)cc1C	-2.2	0.9*	1.9	-2.5	0.0	-0.6
c1ccc(Cn2c(SCc3nc4ccccc4s3)nnc2-c2ccco2)cc1	0.9	-0.4	2.5	1.1	-0.9	-0.2
Cc1cc(Nc2ccc(F)cc2F)n2ncnc2n1	1.2	-1.3	-0.8	-0.2	-0.1	4.9*
Cc1c(C)c2c(OCC(=O)NCc3cccnc3)cc3c(c2oc1=O)CCC(C)(C)O3	2.3	-0.6	-0.4	1.5	-0.4	-0.8
OC1(c2cccc(C(F)(F)F)c2)CCN(CCN2CCCCC2)CC1	-0.2	1.6*	0.0	-1.1	0.1	2.0
O=C(COc1cccc2cccnc12)N/N=C1\SCC(=O)N1Cc1ccco1	0.0	-1.3	-1.6	0.8	-0.4	-0.4
COc1cccc(/C=N\N2CCN(c3ccc(C)cc3)CC2)c1O	1.0	-1.1	-2.2	-1.5	-0.2	.
O=C(Cn1cncn1)c1ccccc1	-0.2	-0.1	-2.4	1.7	-0.2	5.7*
CCn1cnc2cc(NCc3ccc(C)cc3)ccc21	4.3	-0.7	1.0	3.3	4.4*	2.4
Cc1sc2nc(-c3cccnc3)nc(Cl)c2c1-c1ccccc1	3.3	-0.9	-3.9	0.2	0.2	4.3*
N#CNC(=Nc1cccc(F)c1)SCc1ccccc1	0.0	-1.7	-1.0	-5.7	-0.8	-1.8
CC1CCCN(C(=O)c2cc3c(=O)n4ccccc4nc3s2)C1 (stereo not given)	6.8	-0.3	5.1	2.8	1.3	0.5
O=C(Cn1nnc2ccccc2c1=O)N[C@@H](Cc1c[nH]c2ccccc12)C(=O)O	-1.4	1.0*	3.0	-2.0	0.5	1.9
CN(Cc1nc2ccccc2c(=O)[nH]1)C(=O)c1cccc(S(=O)(=O)N2CCCC2)c1	1.9	-0.7	-1.5	-0.6	3.7*	1.4
Cc1ccc(C2=NN=C(NC(=O)C(F)(F)F)SC2)cc1	12.2*	2.3*	4.3	7.2	0.9	0.1
CCCc1nc2ccc(C(=O)OC)cn2c1Cc1ccc(C)cc1	1.7	0.6	3.0	0.6	-0.4	.
O=C(CN1C(=O)c2ccccc2S1(=O)=O)NCc1c(F)cccc1F	0.8	-0.9	0.0	2.2	-0.4	4.9*
